Screening data (PubChem)
Hits are enriched below; roughly 7.9% of the tested compounds scored in any of these assays.
KB-3-1 cytotox: KB-3-1 parental cell cytotoxicity; KB-3-1 viability, CellTiter-Glo ATP luminescence, 72 h; Potency, µM (titrated, usually from 46.1 µM), most hits filed as cytotoxic; 400,000 tested, 1.4% active; AID 1347075; note: % is set by controls: 0 for no effect and ±100 for the full control effect; nearly all actives have a fitted effect of over 60% in size
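Luminescent ATP read-out (CellTiter-Glo) measures survival of drug-naive KB-3-1 cells after 72 h compound exposure at 37 °C. Titration series was screened from lowest to highest concentration, with DMSO vehicle plates as background controls.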
KB-V1 MDR tox: KB-V1 MDR subline cytotoxicity | AID 1347076 | KB-V1 MDR cells viability, CellTiter-Glo, 72 h | 400,000 tested, 3.4% active | Potency, µM (series often up to 46.1 µM), hits mostly cytotoxic; note: % is set by controls: 0 for no effect and ±100 for the full control effect; nearly all actives have a fitted effect of over 60% in size
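Cytotoxicity toward P-gp-expressing KB-V1 cells was determined as loss of CellTiter-Glo luminescence after 72 h at 37 degrees C. Compounds were tested in quantitative HTS format across a concentration range, with curves fitted to normalized data.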
HT1080-NT tox: kills 2HG-producing HT-1080-NT fibrosarcoma cells. HT-1080-NT fibrosarcoma viability, CellTiter-Glo ATP luminescence, 48 h. Potency, µM (highest dose often 46.1 µM), for the others: at the highest dose activity, negative = less viability, hits mostly cytotoxic. 360,000 tested, 1.6% active;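 note: NT is the 2HG producing partner of a matched IDH1 knockdown line; 0% = DMSO-treated cells and -100% = media-only wells without cells; nearly all actives have a fitted effect of over 55% in size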
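Fibrosarcoma NT cells, 750 per well in 5% FBS RPMI, were exposed to compound for 48 hours. Viability: CellTiter-Glo luminescence.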
SW480 rereplic: induces DNA re-replication in SW480 colon adenocarcinoma cells. SW480 DNA re-replication, Hoechst DNA content imaging, 48 h. Potency, µM (titrated, usually from 46.1 µM), inactives show at the top dose re-replication activation, hits mostly activators. 340,000 tested, 1.8% active; note: % of control where 0% means no effect; nearly all actives have a fitted effect of over 55% in size
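Treated cells incubate 48 hr (37 C, 5% CO2), are stained 40 min with Hoechst, and nuclear fluorescence is enumerated; a rise in nuclei with high DNA signal marks re-replication.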
HT1080 IDH1KD tx: kills HT-1080 cells with IDH1 knockdown. HT-1080 IDH1 knockdown viability, ATP luminescence, 48 h. Potency, µM (series often up to 46.1 µM), for inactives: top-dose activity, negative = toxicity, most hits filed as cytotoxic. 360,000 tested, 2% active. AID 686971;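 note: 0% = DMSO wells and -100% = cell-free medium wells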
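CellTiter-Glo luminescence after 48 h compound exposure at 37 degrees C of IDH1-knockdown HT-1080 cells in 5% FBS RPMI. %Activity scaled between DMSO wells and cell-free media wells, with curves fitted and assigned curve classes.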
MCF10A rereplic: inducers of DNA re-replication in MCF 10A breast cells. Potency, µM (titrated, usually from 46.1 µM), for the others: at the top dose activity, positive = re-replication, most hits filed as activators. AID 624296. MCF 10A DNA re-replication, Hoechst nuclear intensity, 48 h. 350,000 tested, 2.9% active; note: % of control where 0% means no effect; nearly all actives have a fitted effect of over 50% in size
The depositor's hits bear a star; i = inactive; ? = inconclusive; / = no result shown; [ ] = remark or other dose. Calls come from the whole dose curve; as a rule, active = well fitted curve in the direction sought with a large enough effect; inconclusive = small, poorly fitted or top-dose-only effect, or another doubt; inactive = no such curve, though single readings can be large; an effect the other way counts as inactive or inconclusive. Potency is the fitted concentration of half-maximal effect.

SMILES	KB-3-1 cytotox	KB-V1 MDR tox	HT1080-NT tox	SW480 rereplic	HT1080 IDH1KD tx	MCF10A rereplic
S=c1nc(-c2ccccn2)c(-c2ccccn2)n[nH]1	i	i	-3%	/	?	/
COCCn1c(C)cc(C2=NNC(=Nc3ccccc3F)SC2)c1C	18µM*	12µM*	-1%	5%	-10%	19%
Cc1cc(C(=O)CSc2ncnc3ccccc23)c(C)n1C1CC1	i	i	0%	-7%	0%	2%
O=C(NCc1cccs1)c1csc([C@@H]2O[C@H](CO)[C@H](O)[C@H](O)[C@H]2O)n1	i	i	25%	/	?	/
O=C1[C@H]2[C@@H](C(=O)N1c1cc(Cl)cc(Cl)c1)[C@]1(C(=O)Nc3ccccc31)N1CCC[C@@H]21	i	15µM*	-17%	-3%	?	29%
Cc1c(Cl)cccc1-n1ncc(C(=O)NCCN2CCN(C)CC2)c1C1CCN(C(=O)OC(C)(C)C)CC1	i	i	/	/	/	/
CCOC(=O)Nc1cccc2ccccc12	i	i	3%	-2%	2%	-4%
COc1cc(-c2nnc(SCC(=O)N(C)C3CCCCC3)o2)cc(OC)c1OC	i	i	/	/	/	/
O=C(Nc1ccncc1)C1CCCN(S(=O)(=O)c2cccc3cccnc23)C1 (configuration not stated)	?	i	3.3µM*	2.1µM*	?	9.2µM*
CCc1ccc(-c2cc(C)no2)cc1S(=O)(=O)NCc1ccc(OC)cc1	3.3µM*	3.7µM*	/	/	/	/
CCOC(=O)CNC(c1ccccc1)c1cc(Br)ccc1NC(=O)c1ccc(Cl)cc1 (configuration not stated)	i	?	/	/	/	/
COc1cc(-c2cnc3c(NC=O)cc(-c4ccc(C)cc4)cn23)cc(OC)c1OC	0.16µM*	0.58µM*	?	/	?	/
O=C1CCC[C@@H]2CC(N(Cc3cc4ccccc4s3)c3ccccc3)C[C@@H]3CCN1[C@H]23 (some centres not stated)	i	i	/	/	/	/
COc1ccc(S(=O)(=O)NCc2cccnc2)cc1Br	i	i	0%	2%	16µM*	-1%
CCc1cc(Cn2nc(-c3ccccc3)cc2C(=O)NCc2ccccc2OC)on1	i	i	4%	?	-4%	4%
COC(=O)c1ccccc1NC(=O)c1c(Br)cnn1C	i	?	-18%	-7%	-14%	-6%
COc1ccc(-c2nn(-c3ccccc3)cc2CO)cc1	i	i	-6%	-3%	-13%	-1%
O=C(NCc1ccco1)c1ccc2ccccc2n1	i	i	22%	-4%	29%	0%
O=C(Oc1cccc2cccnc12)c1cccc([N+](=O)[O-])c1	i	?	?	?	?	?
CCCc1nc2ccccc2c(C(=O)OCC(=O)Nc2ccc(S(=O)(=O)N3CCOCC3)cc2)c1CC	?	3.3µM*	?	21µM*	10µM*	?
CCOc1ccc(S(=O)(=O)Nc2cccc(-c3ccc(N4CCC(C)CC4)nn3)c2)cc1	i	i	/	/	/	/
COc1ccc(CCNc2cc(-c3ccccc3)nc3ncnn23)cc1	?	2.6µM*	0%	-43%	-13%	-3%
CC(C)(C)c1ccc(NC(=O)N2CCCN(c3c(Cl)cncc3Cl)CC2)cc1	i	i	?	?	-14%	7.3µM*
COc1cc(/C=C/C(=O)Nc2nc3ccc(S(=O)(=O)N(C)C)cc3s2)cc(OC)c1OC	?	i	?	10µM*	6.5µM*	?
O=C1c2cccc(OCc3ccc(F)cc3)c2CCN1Cc1ccccc1	16µM*	?	-22%	-2%	-18%	?
SMILES	KB-3-1 cytotox	KB-V1 MDR tox	HT1080-NT tox	SW480 rereplic	HT1080 IDH1KD tx	MCF10A rereplic
COc1ccc(-c2nc(N)nc(C)c2Oc2ccccc2Br)c(O)c1	?	?	?	?	-2%[9.24 µM]	15µM*
COc1ccccc1NS(=O)(=O)c1ccc(N/N=C/c2ccccc2OCC(=O)O)c([N+](=O)[O-])c1	i	i	-17%	-11%	-14%	?
O=C(NCCCn1ccnc1)c1cn(-c2ccccc2)nc1-c1ccccc1	i	i	4%	2%	?	-13%
CCCCCCCCC(=O)N/N=C/c1ccccn1	i	i	?	-8%	0%	4%
CC1Cc2nc(SCC(=O)N3CCc4ccccc43)n(C)c(=O)c2S1 (configuration not stated)	i	2.6µM*	-1%	-4%	0%	7%
CCOc1ccccc1OCCCC(=O)N1CCN(S(=O)(=O)c2cccc(F)c2)CC1	i	6.5µM*	?	1%	23%	13%
COc1ccc(CCNC(=O)C2CCN(S(=O)(=O)N3CC(C)CC(C)C3)CC2)cc1OC (configuration not stated)	i	21µM*	-22%	5%	9%	5%
COc1cccc(COC(=O)Nc2ccccc2)c1OC	i	?	7%	/	-6%	/
Cc1c(C(=O)NC(Cc2ccccc2)c2nc3ccccc3[nH]2)cccc1[N+](=O)[O-] (configuration not stated)	i	?	-14%	?	-12%	20%
Cc1ccc(C(=O)NC2(C(F)(F)F)C(=O)Nc3c2c(=O)[nH]c(=O)n3CCc2ccccc2)cc1 (configuration not stated)	i	?	/	/	/	/
COc1cc(S(=O)(=O)NCCCN2CCOCC2)ccc1Cl	i	i	4%	10%	-22%	5%
COc1cc(-c2nc(-c3ccc(NC(=O)c4ccc(Br)o4)cc3)no2)cc(OC)c1OC	i	?	?	17%	?	5.2µM*
Cc1cc2c(sc3ccccc32)c(C)n1	?	21µM*	10%	-17%[9.22 µM]	6%	-4%
Cc1ccccc1Nc1c(-c2ccsc2)nc2c(C)cccn12	?	i	/	/	/	/
CC(=O)c1cccc(NC(=O)c2ccccc2N(Cc2ccccc2)S(C)(=O)=O)c1	i	i	3%	-19%	7%	2.3µM*
N#C/C(=N/Nc1ccc([N+](=O)[O-])cc1)C(=N)N1CCCCC1	i	i	-3%	-5%	-13%	-4%
CCOc1ccccc1NS(=O)(=O)c1ccc(-c2cnc(C3CC3)o2)cc1	0.29µM*	?	0.21µM*	?	0.21µM*	?
OC(COc1cccc2ccccc12)CN1CCN(c2cccc(Cl)c2)CC1 (configuration not stated)	i	i	-16%	14%	-3%	26µM*
C=CCn1c(Cc2cccs2)nnc1SCC(=O)Nc1ccc(OC)c(OC)c1	i	23µM*	14%	-6%	-1%	0%
